# Source: PubChem BioAssay
# DT40 TDP1 no CPT = qHTS for Inhibitors of human tyrosyl-DNA phosphodiesterase 1 (TDP1): qHTS in cells in absence of CPT | Potency, µM (top dose mostly 46.2 µM), for inactives: at the top dose activity change, negative = growth inhibition, hits mostly inhibitors | AID 686978, 2013 | actives 15% (n = 420,000) | DT40 Tdp1-/- hTDP1 cells, no CPT, ATP luminescence, 48 h; further: potency means the concentration at half of the fitted maximal effect; on the % scale 0 is the no-effect control and ±100 the full control effect; nearly all actives have a fitted effect of over 55% in size
#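 DT40 Tdp1-/-;hTDP1 cells, no CPT (DMSO vehicle only), 400 cells/well; compounds pin-transferred; ≥48 hr, 37 °C; CellTiter-Glo 30 min RT dark, luminescence read.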
# MCF10A rereplic = DNA re-replication induction in MCF 10a cells | actives 2.9% (n = 350,000) | Potency, µM (series often up to 46.1 µM), inactives show top-dose activity, positive = re-replication, usual class: activators | MCF 10A DNA re-replication, Hoechst nuclear intensity, 48 h; further: potency means the concentration at half of the fitted maximal effect; % of control where 0% means no effect; nearly all actives have a fitted effect of over 50% in size
# IL-1B inflam inh = inhibitors of inflammasome signaling (IL-1 beta secretion); THP-1 LPS/ATP IL-1B secretion, AlphaLISA, 16 h; stronger effect = lower value; activity change, % at 57.5 µM; actives 4.7% (n = 360,000); AID 743279; in the data active means activity change below about -50%; inconclusive means mostly about -30% to -49%; further: on the % scale 0 is the no-effect control and ±100 the full control effect
#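 Secreted IL-1B measured by AlphaLISA bead assay after 16 h compound exposure of THP-1 cells; compounds (final up to 57.5 uM) added 1 h before LPS (250 ng/mL) and ATP (1.25 mM) stimulation; lower signal means less secretion.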
# BCR signal inh = inhibitors of chronic active B-cell receptor signaling; actives 0.05% (n = 340,000); Potency, µM (highest dose often 46.1 µM), for the others: at the top dose activity change, negative = inhibition, hits mostly inhibitors; AID 493014; ABC-DLBCL IkBa-CBG/CBR reporter, luminescence ratio, 4 h; active means well fitted inhibition curve with a large enough effect in the signal ratio, with a control signal flat, not every such curve was filed as active; inconclusive means small, poorly fitted or top-dose-only effect, or effect the other way, or a change in a side signal; the % refers to the signal ratio;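 further: potency means the concentration at half of the fitted maximal effect; plate controls were basal doxycycline-induced cells for no effect and cells given 10 µM MG132 for full effect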
#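 Doxycycline induced both beetle luciferases in TMD8 lymphoma cells; IKK-driven degradation limits the IkappaBalpha-fused green signal, while red luminescence normalises for cell number and nonspecific effects. Compounds tested up to 46 uM, 4 hrs.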
# TDP1 cell CPT = growth inhibition of DT40 Tdp1-/-;hTDP1 cells with camptothecin (screen for TDP1 inhibitors); chicken DT40 Tdp1-/-;hTDP1 cells + 20 nM CPT, ATP luminescence, 48 h; Potency, µM (highest dose often 46.2 µM), for inactives: at the top dose activity change, negative = growth inhibition, actives largely listed as inhibitors; actives 12% (n = 420,000); further: potency means the concentration at half of the fitted maximal effect; on the % scale 0 is the no-effect control and ±100 the full control effect; nearly all actives have a fitted effect of over 55% in size
#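 Chicken DT40 Tdp1-/- cells stably complemented with human TDP1 were seeded at 400 cells/well in medium containing 20 nM camptothecin, exposed to pin-transferred compounds, and grown at 37 °C for at least 48 hr. Viability was read as ATP luminescence.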
# SW480 rerep = inducers of DNA re-replication in SW480 colon cancer cells. SW480 DNA re-replication, Hoechst DNA content imaging, 48 h. Potency, µM (titrated, usually from 46.1 µM), for inactives: at the highest dose re-replication activation, most hits filed as activators. actives 1.8% (n = 340,000). AID 624297; further: potency means the concentration at half of the fitted maximal effect; % of control where 0% means no effect; nearly all actives have a fitted effect of over 55% in size
#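 Image-based read-out: total Hoechst fluorescence of nuclei (405 nm excitation, 500-530 nm emission), with hits raising the fraction of high-intensity nuclei. SW480 colon cells incubated 48 hr with compounds at 37 C.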
# Starred values were filed as active, the others as inactive; u = inconclusive; x = no result given; [ ] = remark or other dose. The list is not random: actives were taken first. Their share in the collection is about 19%. Unless noted, the call rests on the fitted dose curve; in most records, active means well fitted curve in the direction sought with a large enough effect; inconclusive means small, poorly fitted or top-dose-only effect, or another doubt; inactive means no such curve, though single readings can be large; an effect the other way counts as inactive or inconclusive.
SMILES,DT40 TDP1 no CPT,MCF10A rereplic,IL-1B inflam inh,BCR signal inh,TDP1 cell CPT,SW480 rerep
O=C(COC(=O)c1cncc(Br)c1)NCC12CC3CC(CC(C3)C1)C2,-27%,-3%,5,2%,2%,-4%
Cn1c(=O)c2c(nc(CN3CCN(c4ccccc4)CC3)n2CCc2ccccc2)n(C)c1=O,23µM*,u,-10,x,23µM*,-6%
O=C(C[C@H]1CC[C@H]2[C@@H](COC[C@H](O)CN2Cc2ccccc2)O1)NCCCN1CCOCC1,7%,x,-1,x,13%,x
CC(NC(=O)CCCC1=NS(=O)(=O)c2ccccc2N1)c1ccccc1 (configuration not stated),u,x,x,-3%,-28%,x
CCn1c(C)nc2cc(S(=O)(=O)C(F)F)ccc21,-1%,-22%,14,-1%,-9%,-1%
COc1ccc(NC(=O)c2nc3nc(C)cc(C(F)F)n3n2)c(C)c1,-1%,x,x,x,-4%,x
Cc1ccc(NC(=O)c2cnc(SCC(=O)c3ccccc3)n(C)c2=O)cc1,16µM*,-9%,8,8%,-36%,-5%
CC(C)c1ccc(NC(=O)CCCc2nc(-c3ccc(Cl)cc3)no2)cc1,-22%,x,x,x,-25%,x
O=C1N/C(=N\N=C\c2ccccn2)SC1Cc1cccc(SC(F)F)c1 (configuration not stated),5.8µM*,u,6,1%,7.3µM*,u
COc1ccc(OC)c(NC(=O)N2c3ccccc3Sc3ccccc32)c1,u,x,x,x,18µM*,x
O=C(Nc1nc(-c2ccccc2)cs1)c1ccc2c(=O)n3c(nc2c1)CCCCC3,8.2µM*,18µM*,-15,7%,16µM*,-7%
Cc1ccc(C(C[N+](=O)[O-])c2c(C)[nH]n(-c3ccccc3)c2=O)cc1 (configuration not stated),5.8µM*,u,12,0%,4.6µM*,u
CCc1ccccc1NC(=O)CN(c1ccc(OC)cc1OC)S(=O)(=O)c1ccccc1,u,u,-9,2%,21µM*,9%
COc1cc(SC)ccc1C(=O)N1CCc2ccccc21,u,8%,-15,-4%,21µM*,-8%
COc1ccc(-c2nc(CC(=O)O)cs2)cc1,-25%,-7%,0,u,2%,-4%
Cc1cccc(C(=O)NCc2nc(-c3cccc(NC(=O)C4CCCN(C)C4)c3)oc2C)n1 (configuration not stated),u,x,x,x,9%[9.04 µM],x
CCCCn1c(C)csc1=Nc1cccnc1,u,18%,-14,0%,u,-3%
Clc1ccc(-n2cccc2CN2CCc3nnc(Cc4ccccc4)n3CC2)nc1,-14%,x,x,x,4%,x
CC1(c2ccc3ccccc3c2)NC(=O)N(CC(=O)N2CCN(Cc3ccc(C#N)cc3)CC2)C1=O (configuration not stated),2.1µM*,9%,-6,-4%,3.3µM*,u
CCC(C(=O)Nc1c(C)cccc1C)n1c(-c2ccc(=O)[nH]c2)nc2ccccc21 (configuration not stated),-4%,x,33,x,0%,x
CCSc1nc2ccccc2n1C(=O)/C=C\c1ccc(OC)c(OC)c1,5.2µM*,4.1µM*,-97*,-17%,4.6µM*,8.2µM*
C[C@@H]1CN([C@H](C)CO)C(=O)c2cc(NS(=O)(=O)c3cn(C)cn3)ccc2O[C@H]1CN(C)C(=O)Nc1ccccc1,-22%,7%,6,3%,-5%,-1%
CCn1nc([N+](=O)[O-])c(C(C#N)c2nc3ccccc3n2C)c(Cl)c1=O (configuration not stated),u,u,-94*,0%,u,-2%
